Bioassay records: PubChem, several laboratories
Cardio protect: myocardial damage modulation in H9c2 cells. AID 588492. H9c2 cardiomyocytes, H2O2 injury protection, ATPLite, 2 h. 0.63% of 360,000 active. protection from H2O2 cell death, % at 20 µM;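 active means compounds giving at least 50% protection of heart cells from peroxide-induced death in the single-dose screen, raw or plate-pattern-corrected value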;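 further: 0% = DMSO wells with peroxide and 100% = DMSO wells without peroxide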
Myeloid diff 2: promotes myeloid progenitor differentiation; ER-HoxA9 myeloid progenitors, lysozyme-GFP differentiation, flow cytometry; calls only at 10 µM; 1% of 360,000 active;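 active means normalized GFP-positive differentiation at or above the plate's own cutoff, the solvent-only control mean plus 3 SD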;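 further: cells exposed to compound for four days before flow analysis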
ABCB6 inh MLPCN: human ABCB6 transporter inhibition; Q9NP58; K562-ABCB6 porphyrin accumulation, flow cytometry, 1 h; stronger effect = lower value; fluorescence ratio to DMSO, % at 10 µM; 0.19% of 360,000 active; AID 602162;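 active means fluorescence ratio to DMSO below 75%, the collection mean minus 3 SD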;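 further: signal is porphyrin accumulated inside mitochondria; 100% equals median channel fluorescence of DMSO control wells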
MIN6 prolif: induces beta-cell replication in MIN6 cells. proliferation, % at 10 µM. 0.29% of 330,000 active. MIN6 cells proliferation, ATPlite luminescence, 48 h; cells starved in 0.2% serum; 100% = growth in 10% serum;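 active means compounds whose signal lies at least 3.5 SD above the mean of all wells on their plate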;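 further: 0% = DMSO-treated cells in low-serum medium and 100% = 10% serum control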
iPSC survival up: increases survival of single human iPS cells | hiPSC single-cell survival, ATPlite luminescence; 100% = ROCK inhibitor wells, 0% = DMSO | survival enhancement, % at 20 µM | 0.044% of 360,000 active; in the data active means survival enhancement above about 18%;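 further: cells exposed to compounds for 16 hours before the ATP read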
Myeloid diff: promotes myeloid progenitor differentiation. 2% of 2,300 active. calls only. ER-HoxA9 myeloid progenitors, GFP/Mac1 double-positive flow. shares compounds with Myeloid diff 2;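 active means share of green or green-and-red cells above 9 and 9% in run 1 or 4 and 3% in run 2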
GFP autofluor: compound fluorescence in myeloid differentiation counter-screen; 7.4% of 2,300 active; AID 651707; shares compounds with Myeloid diff 2; ER-HoxA9 myeloid progenitors, no estrogen, GFP autofluorescence flow cytometry; vehicle wells 0%, positive control 100%; fluorescence response, % (no concentration beside the values);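 active means over 5% cells positive for green fluorescent reporter, or over 2% positive for both it and APC stain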;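 further: range taken on the double positive population between DMSO and positive control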
An asterisk follows results filed as active. Compounds with a hit are over-represented: about 2.2% of the library has one in this group of screens.

COc1ccc(NC(=O)c2ccc([N+](=O)[O-])o2)cc1 was read as Cardio protect -11, Myeloid diff 2 active, ABCB6 inh MLPCN 101, MIN6 prolif -4, iPSC survival up -1, Myeloid diff inactive and GFP autofluor 0.
For Cc1ccc(-c2nc(CS(=O)CC(=O)NC3CCCC(C)C3C)c(C)o2)cc1 (configuration not stated) the results were Cardio protect -7, Myeloid diff 2 inactive, ABCB6 inh MLPCN 91, MIN6 prolif -2 and iPSC survival up 0.
Screening CCOC(=O)C(=CNc1cc(C)nn1-c1ccccc1)C(=O)OCC returned Cardio protect 11, Myeloid diff 2 inactive, ABCB6 inh MLPCN 98, MIN6 prolif 1, iPSC survival up 1, Myeloid diff inactive and GFP autofluor 0.
Screening CC1CCCN(C(=O)CCCn2c(=S)[nH]c3ccccc3c2=O)C1 (configuration not stated) returned Cardio protect 3, Myeloid diff 2 inactive, ABCB6 inh MLPCN 99, MIN6 prolif 0 and iPSC survival up -2.
`O=C(Nc1ccnn1C1CCN(Cc2ccc3nonc3c2)CC1)c1cccc(F)c1` gave Cardio protect 0, Myeloid diff 2 inactive, ABCB6 inh MLPCN 101, MIN6 prolif 3 and iPSC survival up 0.
Cc1cc(Br)c(S(=O)(=O)n2nnc3ccccc32)cc1C was read as Cardio protect 3, Myeloid diff 2 inactive, ABCB6 inh MLPCN 102, MIN6 prolif -2, iPSC survival up 2, Myeloid diff inactive and GFP autofluor 4.
O=C(Nc1ccccc1)C(Cc1ccccc1)NC(=O)C12CC3CC(CC(C3)C1)C2 (configuration not stated) was read as Cardio protect 1, Myeloid diff 2 active, ABCB6 inh MLPCN 88, MIN6 prolif -3, iPSC survival up 2, Myeloid diff inactive and GFP autofluor 0.
Screening Cn1c(N)c(C(=O)COC(=O)c2ccco2)c(=O)n(C)c1=O returned Cardio protect 14, Myeloid diff 2 active, ABCB6 inh MLPCN 112, MIN6 prolif 2, iPSC survival up -4, Myeloid diff inactive and GFP autofluor 0.
Cc1cccc2cc(CN(Cc3cccs3)S(=O)(=O)c3ccc4c(c3)OCCO4)c(=O)[nH]c12 was read as Cardio protect 2, Myeloid diff 2 inactive, ABCB6 inh MLPCN 94, MIN6 prolif 1, iPSC survival up -2, Myeloid diff inactive and GFP autofluor 0.
For COc1ccccc1C(=O)Nn1c(C2CCC2)nc2ccccc2c1=O the results were Cardio protect -4, Myeloid diff 2 inactive, ABCB6 inh MLPCN 96, MIN6 prolif -2 and iPSC survival up -2.
COc1ccc(C(CNC(=O)COc2ccccc2C#N)N2CCOCC2)cc1 (configuration not stated) was read as Cardio protect -3, Myeloid diff 2 active, ABCB6 inh MLPCN 100, MIN6 prolif -4, iPSC survival up 0, Myeloid diff inactive and GFP autofluor 0.
For COC(=O)c1cc(NC(=O)CN2CCc3cc4c(cc3C2)OCCCO4)cc(C(=O)OC)c1 the results were Cardio protect 4, Myeloid diff 2 inactive, ABCB6 inh MLPCN 101, MIN6 prolif -3, iPSC survival up 0, Myeloid diff inactive and GFP autofluor 0.
N=C1C(c2nc3ccccc3s2)=C(O)CN1Cc1ccco1 was read as Cardio protect 0, Myeloid diff 2 active, ABCB6 inh MLPCN 108, MIN6 prolif -2, iPSC survival up -3, Myeloid diff inactive and GFP autofluor 0.
O=C(CCc1nc(-c2ccccc2Cl)no1)NC1CCCC1 was read as Cardio protect 0, Myeloid diff 2 inactive, ABCB6 inh MLPCN 99, MIN6 prolif 3 and iPSC survival up 0.
`Cn1cc(-c2cnc3c(NC=O)cc(-c4cccc(C(F)(F)F)c4)cn23)cn1` gave Cardio protect 5, Myeloid diff 2 active, ABCB6 inh MLPCN 89, iPSC survival up 0, Myeloid diff inactive and GFP autofluor 2.
For Cc1ccc(C)c(Oc2coc3cc(O)ccc3c2=O)c1 the results were Cardio protect -3, Myeloid diff 2 inactive, ABCB6 inh MLPCN 95, MIN6 prolif -3 and iPSC survival up 1.
O=C1CN(S(=O)(=O)c2ccccc2C(F)(F)F)CCN1 was read as Cardio protect -3, Myeloid diff 2 inactive, ABCB6 inh MLPCN 95, MIN6 prolif 0 and iPSC survival up 0.
For Nc1ncn([C@@H]2O[C@H](CO)[C@@H](O)[C@H]2O)c(=O)n1 the results were Cardio protect 1, Myeloid diff 2 inactive, ABCB6 inh MLPCN 103, MIN6 prolif -5, iPSC survival up -4, Myeloid diff inactive and GFP autofluor 5.0*.
For COc1ccc(CS(=O)(=O)CC(C)(O)c2ccc(Cl)cc2)cc1 (configuration not stated) the results were Cardio protect -5, ABCB6 inh MLPCN 82, MIN6 prolif -1 and iPSC survival up 0.
Screening COC(=O)C1=C(C)N(Cc2ccccc2)C(=NCc2cc(OC)c(OC)c(OC)c2)N[C@H]1CCc1ccccc1 returned Cardio protect -7, Myeloid diff 2 active, ABCB6 inh MLPCN 94, MIN6 prolif -6, iPSC survival up -5, Myeloid diff inactive and GFP autofluor 0.
For CC(=O)NN1C(=O)c2ccc3c4c(ccc(c24)C1=O)C(=O)N(NC(C)=O)C3=O the results were Cardio protect -15, Myeloid diff 2 active, ABCB6 inh MLPCN 94, MIN6 prolif -6, iPSC survival up -1, Myeloid diff inactive and GFP autofluor 0.
Screening Cc1nc2c(C(=O)NCc3ccc4c(c3)OCO4)cnn2c(C)c1Cc1ccc(F)cc1Cl returned Cardio protect 4, Myeloid diff 2 inactive, ABCB6 inh MLPCN 97, MIN6 prolif -6 and iPSC survival up -1.
CN(c1ccc(C(=O)NCc2ccc3c(c2)OCO3)cc1)S(C)(=O)=O was read as Cardio protect -2, Myeloid diff 2 inactive, ABCB6 inh MLPCN 95, MIN6 prolif 1 and iPSC survival up -2.
For Cc1oc(C(=O)O)cc1CSCc1cc(C(=O)O)c(C)o1 the results were Cardio protect 0, Myeloid diff 2 inactive, ABCB6 inh MLPCN 111, MIN6 prolif 0 and iPSC survival up 3.
O=C(NC1CCCCC1)c1cccc2c1C(=O)c1ccc(N3CCC(Cc4ccccc4)CC3)cc1S2(=O)=O was read as Cardio protect 0, Myeloid diff 2 active, ABCB6 inh MLPCN 164, MIN6 prolif -4, iPSC survival up 0, Myeloid diff inactive and GFP autofluor 1.
Cc1ccc(CN2C(=O)N/C(=C\c3ccc(N4CCOCC4)cc3)C2=O)cc1 was read as Cardio protect -3, Myeloid diff 2 inactive, ABCB6 inh MLPCN 92, MIN6 prolif 0 and iPSC survival up -1.
